Assay results reported in article PMC7862700, “An all-to-all approach to the identification of sequence-specific readers for epigenetic DNA modifications on cytosine”.

Assays:
Assay in all cases: DAPPL (digital affinity profiling via proximity ligation, sequencing); 10 mM Tris-HCl pH 7.5, 50 mM NaCl, 1 mM DTT, 4% glycerol, room temperature, 30 min; GST-TFs on glutathione beads, 16-mer random dsDNA library, 0.1% formaldehyde crosslink after washing; high values mean tight binding
Conditions in all cases: protein: recombinant; tags: N-terminal GST; dsDNA, one strand shown
[1] = target: T1, FLI1 (Homo sapiens, UniProt Q01543 1-452)
T1 sequence: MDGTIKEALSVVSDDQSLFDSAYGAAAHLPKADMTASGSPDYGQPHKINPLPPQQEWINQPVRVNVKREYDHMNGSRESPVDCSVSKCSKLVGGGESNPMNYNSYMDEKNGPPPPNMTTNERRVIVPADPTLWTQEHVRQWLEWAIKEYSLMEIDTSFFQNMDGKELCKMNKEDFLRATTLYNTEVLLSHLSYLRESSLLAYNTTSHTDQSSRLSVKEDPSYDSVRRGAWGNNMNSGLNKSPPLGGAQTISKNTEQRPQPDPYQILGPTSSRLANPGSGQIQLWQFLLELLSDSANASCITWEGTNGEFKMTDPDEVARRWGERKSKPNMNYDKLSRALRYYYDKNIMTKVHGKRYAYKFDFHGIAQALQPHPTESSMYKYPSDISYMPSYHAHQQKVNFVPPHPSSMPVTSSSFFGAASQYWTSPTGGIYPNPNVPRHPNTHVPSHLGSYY
Procedure, shortened: (§1)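 Each value of binding signal is a hexamer's read frequency for a factor divided by the same hexamer's frequency in the tag-only sample. Barcoded, bead-captured GST fusions of human transcription factors made in yeast were pooled with that sample and incubated with 200 nmole of a random double-stranded 16-mer DNA library in Tris/NaCl/DTT/glycerol buffer at room temperature for 30 min. Washing, 0.1% formaldehyde crosslinking, proximity ligation, PCR and Illumina NextSeq500 sequencing followed.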

[2] = target: T2, ELK1 (Homo sapiens, UniProt P19419 1-428)
T2 sequence: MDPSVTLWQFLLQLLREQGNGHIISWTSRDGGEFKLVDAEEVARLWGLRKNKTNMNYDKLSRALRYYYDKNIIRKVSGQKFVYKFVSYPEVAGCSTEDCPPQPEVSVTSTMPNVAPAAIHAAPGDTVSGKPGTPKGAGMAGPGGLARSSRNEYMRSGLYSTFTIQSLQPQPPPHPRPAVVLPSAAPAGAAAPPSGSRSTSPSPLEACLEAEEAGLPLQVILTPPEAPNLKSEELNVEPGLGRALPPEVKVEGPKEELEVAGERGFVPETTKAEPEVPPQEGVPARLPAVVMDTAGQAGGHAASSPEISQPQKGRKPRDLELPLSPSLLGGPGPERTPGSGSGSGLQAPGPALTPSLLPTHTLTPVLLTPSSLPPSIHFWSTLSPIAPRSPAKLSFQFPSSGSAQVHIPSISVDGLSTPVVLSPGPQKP
Procedure, shortened: as §1

[3] = target: T3, GABPA (Homo sapiens, UniProt Q06546 1-454)
T3 sequence: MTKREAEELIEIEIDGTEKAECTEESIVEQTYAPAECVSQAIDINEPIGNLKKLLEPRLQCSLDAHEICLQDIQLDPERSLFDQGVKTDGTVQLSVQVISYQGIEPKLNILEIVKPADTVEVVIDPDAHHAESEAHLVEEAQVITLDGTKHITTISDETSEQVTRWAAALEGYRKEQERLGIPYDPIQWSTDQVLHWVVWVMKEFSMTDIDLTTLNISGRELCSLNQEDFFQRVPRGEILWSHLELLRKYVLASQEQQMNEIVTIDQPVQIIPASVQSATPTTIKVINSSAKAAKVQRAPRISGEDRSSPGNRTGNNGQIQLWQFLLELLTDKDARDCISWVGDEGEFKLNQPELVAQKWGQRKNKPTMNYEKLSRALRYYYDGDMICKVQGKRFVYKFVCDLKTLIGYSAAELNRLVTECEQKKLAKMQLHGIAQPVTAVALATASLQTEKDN
Procedure, shortened: as §1

[4] = target: T4, ERG (Homo sapiens, UniProt P11308 1-479)
T4 sequence: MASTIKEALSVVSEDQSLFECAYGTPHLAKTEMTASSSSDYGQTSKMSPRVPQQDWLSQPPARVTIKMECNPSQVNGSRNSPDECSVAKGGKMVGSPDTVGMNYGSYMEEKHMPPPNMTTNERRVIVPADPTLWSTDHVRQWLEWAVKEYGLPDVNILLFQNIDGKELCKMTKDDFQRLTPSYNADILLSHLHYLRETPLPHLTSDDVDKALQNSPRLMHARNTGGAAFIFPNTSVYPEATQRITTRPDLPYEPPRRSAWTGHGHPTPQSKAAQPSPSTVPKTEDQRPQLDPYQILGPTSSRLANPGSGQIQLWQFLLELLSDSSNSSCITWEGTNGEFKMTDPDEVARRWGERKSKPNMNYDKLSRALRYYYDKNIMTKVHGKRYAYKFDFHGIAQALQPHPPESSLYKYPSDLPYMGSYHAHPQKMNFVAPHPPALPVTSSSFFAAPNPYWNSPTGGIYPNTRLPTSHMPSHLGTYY
Procedure, shortened: as §1

[5] = target: ELF1 (Homo sapiens, UniProt P32519 1-619)
Chain of ELF1 (P32519 whole entry): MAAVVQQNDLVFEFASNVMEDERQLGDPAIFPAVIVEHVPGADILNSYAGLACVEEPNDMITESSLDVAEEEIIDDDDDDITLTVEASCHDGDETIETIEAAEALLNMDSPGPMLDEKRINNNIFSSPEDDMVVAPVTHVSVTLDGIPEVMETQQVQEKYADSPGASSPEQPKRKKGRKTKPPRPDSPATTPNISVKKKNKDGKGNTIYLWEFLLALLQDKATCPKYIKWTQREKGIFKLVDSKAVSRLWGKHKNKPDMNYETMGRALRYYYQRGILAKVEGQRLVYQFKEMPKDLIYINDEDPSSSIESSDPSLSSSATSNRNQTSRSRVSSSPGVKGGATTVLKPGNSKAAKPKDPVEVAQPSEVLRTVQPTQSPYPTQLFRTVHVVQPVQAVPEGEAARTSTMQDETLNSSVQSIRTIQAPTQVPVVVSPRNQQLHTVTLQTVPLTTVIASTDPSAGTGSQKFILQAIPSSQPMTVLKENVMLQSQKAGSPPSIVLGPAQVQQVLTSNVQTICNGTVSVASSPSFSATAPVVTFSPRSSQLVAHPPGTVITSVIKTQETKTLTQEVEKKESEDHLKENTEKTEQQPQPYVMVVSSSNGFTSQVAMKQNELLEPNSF
Procedure, shortened: as §1

[6] = target: T5, EHF (Homo sapiens, UniProt Q9NZC4 1-300)
T5 sequence: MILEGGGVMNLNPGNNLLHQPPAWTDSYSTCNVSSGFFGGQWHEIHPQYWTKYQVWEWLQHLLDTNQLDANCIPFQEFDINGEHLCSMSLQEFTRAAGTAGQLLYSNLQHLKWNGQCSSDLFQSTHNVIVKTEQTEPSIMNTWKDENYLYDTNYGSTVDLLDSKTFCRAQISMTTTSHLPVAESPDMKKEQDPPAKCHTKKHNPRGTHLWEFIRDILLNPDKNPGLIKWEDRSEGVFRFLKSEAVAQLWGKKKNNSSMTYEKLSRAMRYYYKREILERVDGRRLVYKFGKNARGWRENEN
Procedure, shortened: as §1

[7] = target: SPI1 (Homo sapiens, UniProt P17947 1-270)
Procedure, shortened: as §1

[8] = target: SPIB (Homo sapiens, UniProt Q01892 1-262)
Chain of SPIB (Q01892 whole entry): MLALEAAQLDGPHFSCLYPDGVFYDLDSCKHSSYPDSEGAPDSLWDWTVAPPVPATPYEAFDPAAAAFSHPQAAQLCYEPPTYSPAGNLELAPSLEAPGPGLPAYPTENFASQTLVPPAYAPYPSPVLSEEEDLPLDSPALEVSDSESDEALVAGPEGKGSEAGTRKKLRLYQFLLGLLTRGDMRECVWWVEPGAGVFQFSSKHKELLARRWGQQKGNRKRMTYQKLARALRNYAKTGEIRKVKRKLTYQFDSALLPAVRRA
Procedure, shortened: as §1

[9] = target: T6, ELK3 (Homo sapiens, UniProt P41970 1-407)
T6 sequence: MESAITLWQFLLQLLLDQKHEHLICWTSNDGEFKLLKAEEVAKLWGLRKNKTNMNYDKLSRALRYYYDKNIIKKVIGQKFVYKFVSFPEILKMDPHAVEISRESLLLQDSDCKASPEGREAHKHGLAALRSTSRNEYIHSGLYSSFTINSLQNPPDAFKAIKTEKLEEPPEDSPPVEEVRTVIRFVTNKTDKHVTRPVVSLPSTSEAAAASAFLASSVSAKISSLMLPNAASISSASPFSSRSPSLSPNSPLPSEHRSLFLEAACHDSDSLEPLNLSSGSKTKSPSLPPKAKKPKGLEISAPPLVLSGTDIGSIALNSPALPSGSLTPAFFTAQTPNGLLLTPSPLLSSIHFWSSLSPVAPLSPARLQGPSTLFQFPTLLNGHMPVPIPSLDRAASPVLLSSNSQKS
Procedure, shortened: as §1

| Sequence | binding signal [1] | binding signal [2] | binding signal [3] | binding signal [4] | binding signal [5] | binding signal [6] | binding signal [7] | binding signal [8] | binding signal [9] |
| --- | --- | --- | --- | --- | --- | --- | --- | --- | --- |
| AAGTGG | 1.09 fold enrichment (6-mer frequency, TF over GST control) | 1.19 fold enrichment (6-mer frequency, TF over GST control) | 1.22 fold enrichment (6-mer frequency, TF over GST control) | 1.16 fold enrichment (6-mer frequency, TF over GST control) | 1.17 fold enrichment (6-mer frequency, TF over GST control) | 1.24 fold enrichment (6-mer frequency, TF over GST control) | 1.5 fold enrichment (6-mer frequency, TF over GST control) | 1.26 fold enrichment (6-mer frequency, TF over GST control) | 1.33 fold enrichment (6-mer frequency, TF over GST control) |
| TGTCCC | 1.27 fold enrichment (6-mer frequency, TF over GST control) | 1.35 fold enrichment (6-mer frequency, TF over GST control) | 1.33 fold enrichment (6-mer frequency, TF over GST control) | 1.38 fold enrichment (6-mer frequency, TF over GST control) | 1.28 fold enrichment (6-mer frequency, TF over GST control) | 1.32 fold enrichment (6-mer frequency, TF over GST control) | 1.22 fold enrichment (6-mer frequency, TF over GST control) | 1.36 fold enrichment (6-mer frequency, TF over GST control) | 1.47 fold enrichment (6-mer frequency, TF over GST control) |
| TCATCA | 1.18 fold enrichment (6-mer frequency, TF over GST control) | 1.16 fold enrichment (6-mer frequency, TF over GST control) | 1.17 fold enrichment (6-mer frequency, TF over GST control) | 1.13 fold enrichment (6-mer frequency, TF over GST control) | 1.14 fold enrichment (6-mer frequency, TF over GST control) | 1.09 fold enrichment (6-mer frequency, TF over GST control) | 1.1 fold enrichment (6-mer frequency, TF over GST control) | 1.14 fold enrichment (6-mer frequency, TF over GST control) | 1.18 fold enrichment (6-mer frequency, TF over GST control) |
| TCTGGT | 1.25 fold enrichment (6-mer frequency, TF over GST control) | 1.29 fold enrichment (6-mer frequency, TF over GST control) | 1.32 fold enrichment (6-mer frequency, TF over GST control) | 1.33 fold enrichment (6-mer frequency, TF over GST control) | 1.22 fold enrichment (6-mer frequency, TF over GST control) | 1.21 fold enrichment (6-mer frequency, TF over GST control) | 1.31 fold enrichment (6-mer frequency, TF over GST control) | 1.21 fold enrichment (6-mer frequency, TF over GST control) | 1.31 fold enrichment (6-mer frequency, TF over GST control) |
